Compound activity from PubChem BioAssay.
HPGD block – inhibitors of human 15-hydroxyprostaglandin dehydrogenase (HPGD); 150,000 compounds, 4.3% hits; Potency, µM, without a hit: at the highest dose activity change, negative = inhibition, actives largely listed as inhibitors; AID 894; purified HPGD, NADH fluorescence kinetic, PGE2 substrate; also: potency is read from the fitted curve at half-maximal effect; % is scaled to controls: 0 for no effect and ±100 for the full control effect
Target sequence (P15428 whole entry, looked up): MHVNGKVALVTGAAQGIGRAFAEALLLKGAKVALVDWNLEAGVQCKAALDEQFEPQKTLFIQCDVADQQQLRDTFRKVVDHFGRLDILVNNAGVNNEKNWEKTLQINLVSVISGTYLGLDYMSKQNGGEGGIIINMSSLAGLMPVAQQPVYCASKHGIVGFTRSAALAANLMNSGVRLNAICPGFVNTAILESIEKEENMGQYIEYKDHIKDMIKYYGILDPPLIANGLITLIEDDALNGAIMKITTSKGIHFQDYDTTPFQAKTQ
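NADH formation kinetics: reaction with 30 uM PGE2 and 1 mM NAD+ (final), 20 nM enzyme, Tris-HCl pH 8 with Tween 20, after 15 min compound preincubation at room temperature. Fluorescence change, last versus first of five reads.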
CBFb RUNX1 block – blocks binding between human CBF-beta and RUNX1; AID 1477; AlphaScreen CBFb-His/RUNX1-biotin binding, biochemical; Q01196+Q13951; Potency, µM (top dose mostly 59.8 µM), without a hit: at the top dose activity, negative = inhibition, hits mostly inhibitors; 230,000 tested, under 10 active; active = well fitted curve in the direction sought with a large enough effect; inconclusive = small, poorly fitted or top-dose-only effect, or another doubt; inactive = no such curve, though single readings can be large; an effect the other way counts as inactive or inconclusive; also: % of control where 0% means no effect
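AlphaScreen proximity signal reports loss of binding between His-tagged CBF-beta and biotin-labelled RUNX1, each at 30 nM. Proteins are pre-associated for 20 minutes, compounds added for 15 minutes, then beads for 90 minutes, all at ambient temperature.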
KDM4E inh – JMJD2E (human) inhibition; Potency, µM (highest dose often 57.1 µM), inactives show at the highest dose activity change, negative = inhibition, most hits filed as inhibitors; JMJD2E catalytic domain, FDH-coupled NADH fluorescence (FDH is formaldehyde dehydrogenase); 230,000 compounds, 1.6% hits; B2RXH2;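 also: potency is read from the fitted curve at half-maximal effect; 0% = wells with enzyme and -100% = buffer wells without enzyme; nearly all actives have a fitted effect of over 50% in size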
Target sequence (B2RXH2 1-337 limits assumed): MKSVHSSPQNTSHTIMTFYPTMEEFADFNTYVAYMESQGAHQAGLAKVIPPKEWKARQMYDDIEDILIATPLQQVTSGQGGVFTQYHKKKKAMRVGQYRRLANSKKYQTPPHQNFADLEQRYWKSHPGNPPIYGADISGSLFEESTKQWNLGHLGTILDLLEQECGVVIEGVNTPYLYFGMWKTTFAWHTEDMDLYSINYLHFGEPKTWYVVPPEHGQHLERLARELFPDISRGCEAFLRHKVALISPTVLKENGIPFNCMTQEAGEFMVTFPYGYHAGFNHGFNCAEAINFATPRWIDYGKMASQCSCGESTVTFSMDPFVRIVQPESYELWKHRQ
ALDH1A1 inh – blocks purified human ALDH1A1 activity. Potency, µM (titrated, usually from 75.3 µM), for the others: top-dose activity, negative = inhibition, hits mostly inhibitors. 220,000 compounds, 7.3% hits. Purified ALDH1A1, NADH fluorescence, propionaldehyde substrate;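 also: potency is read from the fitted curve at half-maximal effect; plate controls were no enzyme wells and a reference inhibitor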
HTT ATP protect – Huntington cell model cytoprotection by ATP luminescence. PC12 HTT-Q103 induced, cytoprotection, ATP luminescence, 40 h. Potency, µM (highest dose often 56.4 µM), inactives show cytoprotection (ATP increase), usual class: activators. 230,000 compounds, 0.14% hits. AID 1471; active = well fitted curve in the direction sought with a large enough effect; inconclusive = small, poorly fitted or top-dose-only effect, or another doubt; inactive = no such curve, though single readings can be large; an effect the other way counts as inactive or inconclusive; also: potency is read from the fitted curve at half-maximal effect; % of control where 0% means no effect; nearly all actives have a fitted effect of over 45% in size
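Compounds were screened for protection of PC12 cells against cell death after tebufenozide induction (100 nM final) of mutant Huntingtin exon 1 (Q103) fused to GFP.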
HttQ103 aggreg – mutant huntingtin aggregation inhibition; PC12 HttQ103-GFP aggregates, Acumen cytometry, 40 h; Potency, µM (doses to about 46.1 µM), for inactives: top-dose activity change, negative = inhibition, actives largely listed as inhibitors; 220,000 compounds, 1.1% hits; AID 1688; active = well fitted curve in the direction sought with a large enough effect; inconclusive = small, poorly fitted or top-dose-only effect, or another doubt; inactive = no such curve, though single readings can be large; an effect the other way counts as inactive or inconclusive; also: potency is read from the fitted curve at half-maximal effect; % is scaled to controls: 0 for no effect and ±100 for the full control effect; nearly all actives have a fitted effect of over 60% in size
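Huntingtin Q103 exon 1–GFP aggregates in induced PC12 cells (100 nM tebufenozide) were quantified by cytometry from lysates, with compounds dosed in titration.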
An asterisk follows results filed as active; u = inconclusive; x = not tested or not shown; [ ] = dose if it differs, or a comment. Compounds with a hit are over-represented: about 9.8% of the library has one in this group of screens. Unless noted, calls follow the shape of the dose curve; as a rule, active = well fitted inhibition curve with a large enough effect (not every such curve was filed as active); inconclusive = small, poorly fitted or top-dose-only effect, or another doubt; inactive = no such curve, though single readings can be large or run the other way.

SMILES | HPGD block | CBFb RUNX1 block | KDM4E inh | ALDH1A1 inh | HTT ATP protect | HttQ103 aggreg
CCOCCCNC(=O)c1ccc2c(=O)n(CCCOCC)c(=S)[nH]c2c1 | x | -2% | 2% | -13% | -48% | -6%
CCOC(=O)N1CCN(C(=O)CSc2ccc3nnc(-c4cccnc4)n3n2)CC1 | x | -1% | 21% | u | -57% | 0%
CS(=O)(=O)Nc1ccc(C2=NN(C(=O)c3ccco3)C(c3ccccc3)C2)cc1 (stereo not given) | -12% | 11% | -3% | 16µM* | 2%[10 µM] | 3%
COc1ccccc1-n1c(C)c2c(OC)cccc(=O)c2c1C | 11µM* | 0% | u | u | x | u
COc1ccc(NC(=O)c2sc(SCc3ccccc3)nc2N)cc1 | u | -21% | -2% | 13µM* | 2%[10 µM] | 25µM*
Cc1ccc2c(c1)C(=O)[C@]1(O)CCN(c3ccccc3)C1=N2 | -3% | -4% | u | -4% | -99% | x
CC(=O)c1ccc(N2CCN(C(=S)NCCCN(C)C)CC2)cc1 | x | u | -24% | u | -8%[10 µM] | 19%
CCOCCCNC(C(=O)Nc1ccc(OC)c(Cl)c1)c1ccccc1 (stereo not given) | x | 6% | 2% | 2.2µM* | -14%[10 µM] | 3%
CC1=NN(c2ccc(C(F)(F)F)cn2)C(=O)C1 | -9% | u | u | 22µM* | x | -26%
CN(C)CCN(C(=O)c1ccc(Br)s1)c1nc2cc3c(cc2s1)OCCO3 | x | -1% | u | 7% | -39% | 6%
Cc1c(C(=O)N2CC(C)OC(C)C2)sc2nc(-c3ccc(F)cc3)cn12 (stereo not given) | 35µM* | -1% | 4% | -12% | 7% | 13%
C=CCN(CC=C)C(=S)NC(=O)Cc1cccc2ccccc12 | x | 3% | u | 19µM* | 0%[10 µM] | -8%[9.22 µM]
COc1ccc(/C=N/NC(=O)c2ccncc2)cc1CN1CCN(c2ccc(F)cc2)CC1 | x | 0% | -3% | 4% | -18% | 14%
Cc1ccccc1-n1cc[nH]c1=S | x | 1% | -17% | u | -17% | 2%
CC1(C)CC(=O)C=C(NCc2ccc(Cl)c(Cl)c2)C1 | -11% | 0% | 1% | -4% | 18% | 1%
CCOc1cc(N2CCOCC2)c(OCC)cc1NC(=O)CC12CC3CC(CC(C3)C1)C2 | -16% | 1% | 0% | 4.5µM* | 6% | -1%
CCc1cc(C(=O)COc2ccc(F)cc2)c(O)cc1O | x | 0% | -1% | 3% | 26% | u
COC(=O)C1C(=O)c2c([nH]c(C(=O)OC3CCCCCC3)c2C)CC1C (stereo not given) | -5% | 6% | -5% | u | x | 0.001µM*
O=C(NCc1cccs1)c1nc2c(nnn2Cc2ccc(F)cc2)c(=O)[nH]1 | 14µM* | -5% | 0% | -1% | 14%[10 µM] | 3%
COc1cc(NC(=S)Nc2cccnc2)cc(OC)c1 | 28µM* | -2% | -8% | 32µM* | 2%[10 µM] | -7%
C=C(C)C(=O)Nc1nnc(-c2ccccc2C)s1 | x | 6% | -4% | 7.9µM* | -32%[10 µM] | -8%[9.22 µM]
N#Cc1cccc(NC(=O)N2CCC3(CC2)CCN(C(=O)c2ccco2)CC3)c1 | -9% | x | x | 10µM* | u | x
Cc1ccc(O)c(N=NC2=C(O)CC(C)(C)CC2=O)c1 | -19% | -24% | 0.56µM* | 6.3µM* | x | u
COc1ccc(C(=O)c2ccc(OC)c(OC)c2)cc1 | -9% | 3% | 3% | u | -9% | -2%
COc1ccccc1NC(=O)NCC(=O)Nc1c(C)cccc1C | x | 9% | 1% | 4% | -3% | 0%
SMILES | HPGD block | CBFb RUNX1 block | KDM4E inh | ALDH1A1 inh | HTT ATP protect | HttQ103 aggreg
COc1ccc(-n2c(SCc3ccc([N+](=O)[O-])cc3)nnc2-c2ccc(C)cc2)cc1 | -24% | u | 2% | 10% | -19%[10 µM] | -2%
COc1ccc(C2Sc3nncn3N2Cc2ccc(C#N)cc2)cc1 (stereo not given) | -7% | u | 3% | 10µM* | -5% | 23%
Cc1cccc(C(=O)N(Cc2nc3ccccc3c(=O)[nH]2)C2CCCCC2)c1 | x | 1% | -3% | u | 10%[10 µM] | 5%[9.22 µM]
Nc1ccccc1SCC(=O)Nc1nccs1 | x | 0% | -3% | 1% | -19% | -6%
N#CC(C#N)=Cc1ccc(NC(=O)c2ccc(Br)cc2)cc1 | x | 7% | 20µM* | x | -5%[10 µM] | -22%[9.22 µM]
Cn1ccnc1Sc1cc(NCCCO)c([N+](=O)[O-])c2nonc12 | x | -9% | 1% | 7% | -187% | u
CCCCCCCc1cc2c(cn1)=C(OC)C(C)(OC(C)=O)C(=O)C=2Cl (stereo not given) | -5% | -5% | -4% | -11% | 15% | x
OCc1ccccc1OCCOc1ccc(Cl)c2cccnc12 | -12% | -2% | u | -12% | -26% | -3%
CC1=NN(C(N)=S)C(=O)C1N=Nc1ccc(C)cc1C (stereo not given) | -10% | -16% | 3% | 10µM* | 9%[10 µM] | -2%
Cn1c(=O)c2c(nc(N3CCN(Cc4ccccc4)CC3)n2CCSc2ncccn2)n(C)c1=O | 4% | 9% | -7% | 2% | -3%[10 µM] | -3%
Cc1cc(-c2ccccc2)n(-c2cc(N/N=C/c3ccccc3O)ncn2)n1 | -12% | u | u | 9% | -88%[10 µM] | 8.9µM*
Cc1ccc(-c2nc(-c3ccccn3)sc2CC(=O)O)cc1 | x | 31% | u | x | 3%[10 µM] | -32%[9.22 µM]
NC(=O)C1CCN(C(=O)CSc2nc3c(c(-c4ccccc4)n2)CCCC3)CC1 | -21% | 1% | 3% | u | -23%[0.074 µM] | -5%
COCCn1c(=O)c(-c2cccc(C#N)c2)nc2cnc(N3CCOCC3)nc21 | x | x | x | u | 21% | x
C=CCn1c(-c2cccc([N+](=O)[O-])c2)n[nH]c1=S | x | -8% | -8% | u | -54% | 16%
COc1ccccc1OCCC(=O)NCc1ccc2c(c1)OCO2 | x | -2% | 0% | 4% | -14% | 5%
CCOc1ccc(/C=N/NC(=S)NC2CC3C=CC2C3)cc1 (stereo not given) | x | 1% | -4% | -3% | 29%[10 µM] | -6%[9.22 µM]
COCCNC(=O)c1ccc2ccccc2n1 | 22µM* | 9% | 0% | u | 3% | 2%
COc1ccc(/C=C/C2=CC(C)(C)NC(=S)N2)cc1 | x | -8% | -11% | 5.6µM* | -15% | -4%
CC1=CC(=Nc2c(C)n(C)n(-c3ccccc3)c2=O)C=CC1=O | x | -27% | 1.8µM* | x | -12%[10 µM] | 9%[9.22 µM]
O=C(CCc1nc(-c2ccccc2F)no1)NC1CCCCCC1 | 28µM* | 4% | 10% | -11% | -11% | -29%
CN1CCN(C2=C(Cl)C(=O)N(c3ccc(Cl)c(Cl)c3)C2=O)CC1 | -11% | 3% | 0% | 25µM* | 25% | 16%
COc1ccc(CCNc2nc3ccccc3n3nnnc23)cc1OC | -14% | 1% | -8% | 8% | 14% | 10%
